Assay results as given in PubChem BioAssay AID743269 (The Scripps Research Institute Molecular Screening Center, 2014).
Values joined by “and” are separate entries in the source; they are usually repeats but may differ in a detail not shown here. Equal entries are not always repeated. Screen size: about 370,000 compounds; about 2,400 (0.65%) were called active.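 How the source made its calls: active means inhibition above the screen-wide mean plus 3 SD (cut at about 13% in these data); inactive means the rest.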 The list comes from a sample in which actives are over-represented; it also holds similar structures and randomly drawn compounds. Where a structure was tested more than once in an assay, its records may differ in their call.

tested on: HIV-1 integrase (with human LEDGF/p75); assay: blockers of LEDGF/p75-dependent integrase strand transfer – biochemical, TR-FRET, high throughput, primary screen (AID 743269); conditions: TR-FRET IN-LEDGF/p75 DNA integration, Eu/Cy5; at 3.7 µM; stronger effect = higher value;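 further: signal is the Cy5 over europium emission ratio at 671 and 618 nm; 0% = plate median of compound wells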

SMILES	inhibition
CCOC(=O)[C@]12CCCCC/C=C\1N(Cc1ccc(OC)cc1)C(=O)[C@H]2CC(=O)N1CCOCC1	-1.27% (inactive)
COC(=O)c1cc(OC)c(OC)cc1NC(=O)CSc1ccc(C)cc1	-3.23% (inactive)
O=C(CNC(=O)c1ccccc1)OC(C(=O)Nc1cc([N+](=O)[O-])ccc1F)c1ccccc1 (stereo unspecified)	-3.25% (inactive)
COC(=O)[C@]12C[C@H](CC(=O)NCC34CC5CC(CC(C5)C3)C4)C(=O)N(Cc3ccc(Cl)cc3Cl)C1=C[C@H](COCc1ccccc1)O[C@@H]2C	-4.42% (inactive)
Cc1ccc(/C=C/C(=O)Nc2ccc([N+](=O)[O-])c(NC(=O)/C=C/c3ccc(C)o3)c2)o1	24.3% (active)
CCOC(=O)[C@]12CCCCC/C=C\1N(Cc1ccc(OC)cc1)C(=O)[C@H]2CC(=O)NCc1ccc(C)o1	-2.04% (inactive)
COc1cccc(C2CC(c3cccs3)=NN2C(=O)CSC2=NCCS2)c1OC (stereo unspecified)	-1.38% (inactive)
COc1ccccc1C1C(C#N)=C(N)Oc2c1c(-c1ccccc1)nn2-c1ccccc1 (stereo unspecified)	43.4% (active)
CCOc1ccc(-n2c(SCC(=O)Nc3cc(C)c(NC(=O)c4ccccc4)cc3OC)nnc2-c2cccs2)cc1	1.97% (inactive)
COC(=O)C12C=C3CC(c4ccccc4)=C3C(=O)N1Cc1[nH]c3ccccc3c1C2 (stereo unspecified)	-0.02% (inactive)
COc1ccc(C#CCNCc2ccc(OC)cc2OC)cc1	-3.69% (inactive)
COc1ccc(CN2C/C(=C/c3ccccc3)N3C(=O)C[C@@H](c4ccccc4)N=C23)c(OC)c1	-1.46% (inactive)
Cc1c(Cl)c([N+](=O)[O-])nn1Cc1ccc(C(=O)N/N=C\c2cc(Cl)ccc2O)o1	-2.68% (inactive)
CC(CN1CCOCC1)OC(=O)c1ccc(C(C)(C)C)cc1 (stereo unspecified)	2.54% (inactive)
CN(C)[C@H]1CCN(c2cccc3c2S(=O)(=O)N2CC[C@H](C2)O3)C1	2.98% (inactive)
COc1ccc(C2CC(c3cccs3)=NN2c2nc(C)c(C(C)=O)s2)cc1OC (stereo unspecified)	-0.06% (inactive)
CC(=O)Nc1ccc(OC[C@@H](O)CN2CCC(C(O)(c3ccccc3)c3ccccc3)CC2)cc1	-1.09% (inactive)
C=C(C)C1CC23C(=O)C4(C(=O)c5ccccc5)C[C@@]5(C)CCC(CC2C1(C)C)(C4=O)C35OC (stereo partly specified)	-2.25% (inactive)
O=S1(=O)c2c(cccc2N2CC[C@H](O)C2)O[C@@H]2CCN1C2	1.21% (inactive)
NC1=NN(c2cccc(C(=O)O)c2)C(=O)C1	13.8% (active)
O=C(CSc1nnc(COc2ccccc2)n1Cc1ccco1)c1ccc2ccccc2c1	1.68% (inactive)

SMILES	inhibition
COc1ccc(CSc2nnc(SCC(=O)Nc3ccccc3C(F)(F)F)s2)cc1	-4.35% (inactive)
Cc1ccccc1NC(=O)COC(=O)c1ccc(Sc2ncn[nH]2)c([N+](=O)[O-])c1	-3.54% (inactive)
CCOC(=O)[C@]12CCCC3=C1N(CCC3)C(=O)[C@@H](CC(=O)N1CCSCC1)C2	4.16% (inactive)
CC1(C(=O)NS(=O)(=O)c2cccs2)CCN1C(=O)Cc1ccc(-c2ccccc2)cc1 (stereo unspecified)	-0.36% (inactive)
COc1ccc(C(C)=O)cc1CSc1nc2nc(C)cc(C)n2n1	-4% (inactive)
CCCNC(=O)CSc1nc(Cc2ccccc2)nc2ccccc12	-2.65% (inactive)
COc1ccc(N2CCN(CCNS(=O)(=O)c3ccc(C(C)(C)C)cc3)CC2)cc1	1.13% (inactive)
O=C(NNC(=S)NC1CCCCC1)c1ccccc1Cl	0.05% (inactive)
COc1ccc(S[C@]2(C(=O)N(C)C)CC(=O)N(c3ccc(OC)cc3)[C@@H]2c2ccc(OC)cc2)cc1	2.73% (inactive)
Cc1cc(Oc2ccc(Cl)cc2)nc(SCC(=O)c2ccccc2)n1	35.9% (active)
O=C(Nc1cc2c3c(c1)C1CCCC1CN3CC1CCCC21)c1ccc([N+](=O)[O-])cc1 (stereo unspecified)	0.76% (inactive)
O=S1(=O)c2ccc(N3CCN(Cc4ccccc4F)CC3)cc2Oc2ccccc2CN1Cc1cn(Cc2ccc(Cl)cc2)nn1	3.58% (inactive)
Cn1c(-c2ccc(F)cc2)cnc1SCC(=O)NNC(=O)Cc1ccccc1	-1.96% (inactive)
CC(O)c1nc2ccccc2n1Cc1ccc([N+](=O)[O-])cc1 (stereo unspecified)	0.5% (inactive)
COC(=O)c1cccc(Cn2ccc3ccc(-c4ccc5ccn(C(=O)C6CCCCC6)c5c4)cc32)c1	0.91% (inactive)
O=C(OCCOc1ccccc1Cl)c1cc(S(=O)(=O)N2CCCCC2)ccc1N1CCOCC1	4.88% (inactive)
COC(=O)C[C@@H]1CC[C@@H]2[C@H](COc3ccc(NC(=O)c4cccc(F)c4)cc3C(=O)N2C)O1	7.98% (inactive)
COC(=O)[C@]12C[C@H](CC(=O)NCCCN3CCCC3=O)C(=O)N(CCc3ccc(OC)c(OC)c3)C1=C[C@H](COCc1ccccc1)O[C@@H]2C	-3.08% (inactive)
C[C@@H](NC(=O)c1ccccc1OCC(=O)Nc1ccc(I)cc1)C(=O)N(C)Cc1ccccc1	-0.62% (inactive)
CCOC(=O)C1=C(C)c2ccccc2OC1C(=O)OCC (stereo unspecified)	0.5% (inactive)
C[C@@H]1ON(C)[C@H]2C[C@H]3c4[nH]c5cccc(-c6ccc7c(c6)OCO7)c5c4CCN3C[C@@H]12	4.41% (inactive)

SMILES	inhibition
O=C(NC1CCC1)c1ccc(C#Cc2cccc(F)c2)c[n+]1[O-]	-0.89% (inactive)
CN1CCN(C(=O)/C(=C\c2cccs2)NC(=O)c2cccs2)CC1	-1.57% (inactive)
O=C(COC(=O)CCC(=O)c1cccs1)NCc1ccco1	38.8% (active)
CO/N=C(\C(=O)N[C@@H]1C(=O)N2C(C(=O)O)=C(COC(C)=O)CS[C@H]12)c1csc(N)n1 (stereo in doubt)	14.1% (active) and 6.2% (inactive) and 17.6% (active)
CC(=O)OCCN1CCCC12CCC(c1ccccc1)CC2 (stereo unspecified)	-3.46% (inactive)
O=C(CSc1nc2ccccc2s1)NN=Cc1ccc(O)cc1O	-3.78% (inactive)
CN(C)S(=O)(=O)c1cccc(C(=O)N/N=C\c2ccco2)c1	-0.56% (inactive)
CC1C(=O)N(Cc2cn(CC3CCCCC3)nn2)CCS(=O)(=O)N1Cc1ccc(-c2cccc(N(C)C)c2)cc1 (stereo unspecified)	5.48% (inactive)
COC(=O)CC1CCc2cc(C)cc(C(CC(C)C)NC(=O)[C@H](CC(C)C)NC(=O)OCc3ccccc3)c2O1 (stereo partly specified)	-0.18% (inactive)
Cc1cccc(C(=O)OC(C)CN2CCCC2)c1 (stereo unspecified)	1.96% (inactive)
Cc1ccc(-n2c(SCC(=O)Nc3ccc(S(=O)(=O)Nc4nccs4)cc3)nnc2-c2ccccn2)cc1	-3.23% (inactive)
CC(C)CNS(=O)(=O)CC1NCCc2ccccc21 (stereo unspecified)	-2.87% (inactive)
C=CCn1c(=S)[nH]c2scc(-c3ccco3)c2c1=O	42.3% (active)
COc1cc(NC(=O)C2CCCN(S(=O)(=O)c3ccc(C(C)(C)C)cc3)C2)cc(OC)c1 (stereo unspecified)	2.62% (inactive)
Cc1cccc2cc3c(N)c(C(=O)N4CCCc5ccccc54)sc3nc12	1.54% (inactive)
CC1(C(=O)NS(=O)(=O)c2ccc(C#N)cc2)CCN1C(=O)c1ccc(C2CCCCC2)cc1 (stereo unspecified)	-1.93% (inactive)
COc1ccc(-n2c(COc3ccc(C)cc3)nnc2SCC(=O)Nc2ccc(Oc3ccccc3)cc2)cc1	-0.53% (inactive)
CCOC(=O)c1c(C)[nH]c2c1-c1ccccc1C(=O)C2=O	35% (active)
O=S(=O)(c1ccccc1)N1CCC(c2nc3ccccc3o2)CC1	-3.8% (inactive)
COc1ccc(C(=O)C(C)OC(=O)c2cccc(S(=O)(=O)Nc3c(C)n(C)n(-c4ccccc4)c3=O)c2)cc1 (stereo unspecified)	1.63% (inactive)
Cc1ccc2c(c1)N(CC(=O)N1CCCc3ccccc31)C(=O)C(C)O2 (stereo unspecified)	4.28% (inactive)

SMILES	inhibition
CN1C[C@]2(C=C3CCCCC3n3c(=O)n(-c4ccccc4)c(=O)n32)N=C1NC(=O)c1ccccc1 (stereo partly specified)	0.62% (inactive)
CCCNC(=O)Nc1ccc2c(c1)C(=O)N(C)[C@H]1CC[C@H](CC(=O)NCC3CCCCC3)O[C@@H]1CO2	-2.65% (inactive)
O=c1ccc2c(-c3ccccc3S(=O)(=O)O)c3ccc(O)c(O)c3oc-2c1O	84% (active)
COc1ccc(C2CC(c3cccs3)=NN2C(=O)COC(=O)c2cc3ccccc3cc2O)cc1OC (stereo unspecified)	23% (active)
Cc1cc2c(c(=O)n1C)C(C(C)C)C(C#N)=C(N)O2 (stereo unspecified)	0.88% (inactive)
C=CCN1C(=O)C(O)(CC(=O)c2ccccn2)c2ccccc21 (stereo unspecified)	15.4% (active)
CCCCNC(=O)C[C@H]1C(=O)N(Cc2ccc(OC)cc2)C2=CCCC[C@@]21C(=O)OCC	-5.02% (inactive)
O=C(Nc1nnc(-c2ccco2)o1)c1ccc(S(=O)(=O)N2CCOCC2)cc1	27% (active)
Cc1ccccc1NC(=O)Cn1nnc(-c2ccccc2F)n1	3.47% (inactive)
Cc1ccc(C(=O)N/C(=C/c2cccs2)C(=O)N2CCCCC2)cc1	33% (active)
C=C1C(C(C)C)N(C)C2=NC(c3ccccc3)CC(=O)N12 (stereo unspecified)	1.74% (inactive)
Cc1nc(SCC(=O)c2ccccc2)c([N+](=O)[O-])[nH]1	-5.1% (inactive)
COc1ccc(NC(=O)C(NC(C)=O)C(=O)NCc2ccccc2Cl)cc1 (stereo unspecified)	41.8% (active)
COc1ccccc1-c1cc(C(=O)NCCCn2ccnc2)no1	16.7% (active)
COCc1cc(C)nc2sc(C(=O)NC3CCCCC3)c(N)c12	0.63% (inactive)
Cc1ccsc1/C=N/NC(=O)Cc1cc(=O)[nH][nH]1	-1.18% (inactive)
Cc1c[nH]c2cccc(-c3ccc(Cl)cc3)c12	4.29% (inactive)
O=C(CSc1nnc(-c2ccccn2)n1-c1ccc(Cl)cc1)Nc1ccccc1-c1ccccc1	-2.85% (inactive)
